According to PubChem BioAssay AID624202 (National Center for Advancing Translational Sciences (NCATS), 2012):
In all, about 380,000 compounds went through this assay and about 4,000 (1.1%) were called active. Inconclusive results (about 3%) are left out. What follows is part of a selection rich in actives, with near analogues and random picks from the rest. Unmarked numbers belong to inactive results. The call rests on the fitted dose curve; in most records, active means well fitted activation curve with a large enough effect; inconclusive means small, poorly fitted or top-dose-only effect; inactive means no such curve, though single readings can be large or run the other way.

assay: qHTS Assay to Identify Small Molecule Activators of BRCA1 Expression; details: MCF7-BRCA1-FFLuc reporter, luminescence, 48 h; series mostly up to 46.1 µM; activation: at the top concentration; further: nearly all actives have a fitted effect of over 80% in size
Procedure, shortened: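 Luminescence from a BRCA1-driven firefly luciferase in MCF7 cells was the read-out, taken 15 min after substrate addition following 48 h compound exposure at 37 °C. Data were normalized to a 10 microM genistein control and DMSO vehicle.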
Potency means the concentration at half of the fitted maximal effect.

Going from `Cc1cc(C)c(NC(=O)Cn2c(SCC(=O)NCc3ccccc3)nc3ccccc32)c(C)c1` to `COC(=O)c1ccc(C2C(C(=O)Nc3ccccc3)=C(C)Nc3nc4ccccc4n32)cc1` (stereo not given), the “activation” value rises from 0% to 1.34%.

Compared with `CC(=O)c1ccc(NC(=O)c2nc3nc(C)cc(C(F)F)n3n2)cc1`, `CCOC(=O)c1ccc(NC(=O)CCn2cnnn2)cc1` is lower in “activation” value: 21.9% for the first, -5.89% for the second.

First: CC(=O)Nc1ccc(NC(=O)C2CCCN(S(=O)(=O)c3ccc4c(c3)CCCC(=O)N4)C2)cc1 (stereo not given)
Second: CN1CCN(S(=O)(=O)c2ccc(NC(=O)c3ccco3)cc2)CC1
The “activation” value of the first is lower: 7.29% for the first, 55.6% for the second.

Compared with `Cn1c(=O)cc(OCC(=O)N2CCN(c3ccccc3)CC2)c2ccccc21`, `CCOC(=O)c1c(C)[nH]c(C)c1S(=O)(=O)N(C)CC(=O)N1CCN(c2ccccc2)CC1` is higher in “activation” value: 0.73% for the first, 3.46% for the second.

Going from `O=C(c1cnn(-c2ccc(F)cc2)c1-n1cccc1)N1CCN(c2ccc(F)cc2)CC1` to `COC(=O)c1ccccc1NC(=O)c1cnn(-c2ccc(F)cc2)c1-n1cccc1`, the “activation” value falls from -11.3% to -37%.

Compared with `COc1cc2nc(SCc3ccc(F)cc3)n3nc(CCn4c(C)nc5ccccc54)nc3c2cc1OC`, `Cc1ccccc1-n1c(=O)c2ccccc2n(Cc2ccc(F)cc2)c1=O` is lower in “activation” value: 9.42% for the first, 1.73% for the second.

First: COc1ccc2oc(-c3ccc(C)c(NC(=O)c4sc5ccccc5c4Cl)c3)nc2c1
Second: CNC(=O)c1sc(Nc2ccc(OCc3ccccc3)cc2)nc1C
The “activation” value of the first is higher: -5.08% for the first, -32.3% for the second.

Going from `CCOc1ccc(CCNC(=O)c2c(C)oc3ncn(C)c(=O)c23)cc1` to `CCOc1ccc(OCC)c(NC(=O)c2c(C)nn(-c3ccccc3)c2-n2cccc2)c1`, the “activation” value rises from 3.41% to 65.8%.

Compared with `Cc1ccnc(NC(=O)CCC(=O)N(CC(=O)NCc2ccccc2)Cc2ccco2)c1`, `CSCCC(NC(=O)c1ccco1)C(=O)Nc1cc(C)ccn1` (stereo not given) is lower in “activation” value: -1.62% for the first, -7.71% for the second.

First: Cc1ccc(NC(=O)C(c2ccccc2)N2CCN(C(=O)c3ccco3)CC2)cc1 (stereo not given)
Second: CC(C)c1ccc(NC(=O)Cn2c3ncccc3c(=O)n2-c2ccccc2)cc1
The “activation” value of the first is higher: 4.49% for the first, 0% for the second.

Compared with `COC(=O)CC1Oc2ccccc2-n2cc(-c3ccccc3)nc21` (stereo not given), `O=C(NCCCc1ccccc1)C(=O)c1c[nH]c2ccccc12` is higher in “activation” value: -3.85% for the first, 61.3% for the second.

First: CCN(CC)CCNC(=O)c1cc2c(=O)oc3ccc(C)cc3c2s1
Second: Cc1ccc2c(Cl)c(C(=O)NCCCn3ccnc3)sc2c1
The “activation” value of the first is higher: 6.45% for the first, -2.83% for the second.

First: O=C(Nc1ccc(Br)cc1)c1ccc(Br)c(S(=O)(=O)NCc2ccccc2)c1
Second: O=C(NC1CCN(Cc2ccccc2)CC1)c1ccc(Cn2c(=O)c3ccccc3n(Cc3cccc(F)c3)c2=O)cc1
The “activation” value of the first is lower: -67% for the first, -0.126% for the second.

Going from `COc1ccccc1NC(=O)Cn1cnc2ccc(S(=O)(=O)N3CCC(C)CC3)cc2c1=O` to `CCn1cc(C(=O)NCCc2ccccc2)c(=O)c2cc(S(=O)(=O)N3CCCCCC3)ccc21`, the “activation” value rises from -3.73% to 21.6%.

Going from `ClC/C=C/C[n+]1ccccc1Cl` to `O=C(CSc1nnc(SCc2ccc(Cl)cc2)s1)N/N=C/c1ccccc1Cl`, the “activation” value falls from 29.9% to 11.2%.

Going from `Cc1cc(NC(=O)COC(=O)/C=C/c2ccc(C)o2)no1` to `Cc1cccc(OCC(=O)OCC(=O)Nc2ccc(Cl)cn2)c1`, the “activation” value rises from -15.1% to -9.48%.

First: CCc1nnc(NC(=O)[C@@H](NC(=O)c2cccc(C)c2)C(C)C)s1
Second: CC(C)C(=O)Nc1nnc(Sc2ccc(N(C)C)cc2)s1
The “activation” value of the first is higher: -10.7% for the first, -16.1% for the second.

First: Cc1ccc(N2CCN(C(=O)CCc3c(C)nc4c(c3C)c(=O)n(C)c(=O)n4C)CC2)c(C)c1
Second: CCCC(=O)N1CCN(c2nc3c(OC)ccc(C)c3s2)CC1
The “activation” value of the first is lower: -5.92% for the first, 0% for the second.

Going from `CSc1n[nH]c(-c2ccco2)n1` to `CCOc1n[nH]c(-c2ccccc2)n1`, the “activation” value rises from 5.48% to 7.24%.

Going from `O=C(COC(=O)c1ccco1)Nc1ccc(Cl)cn1` to `O=C(COC(=O)Cc1ccc(Cl)cc1Cl)NCc1ccco1`, the “activation” value rises from -5.28% to 1.86%.

First: CC(C)N(Cc1nnc(-c2ccc(Cl)cc2)o1)C(=O)C1=COCCO1
Second: CCCCCN1CC(O)=C(c2nc(-c3ccc(Cl)cc3)cs2)C1=N
The “activation” value of the first is higher: 27% for the first, 3.59% for the second.

Compared with `Cc1cc(N2CCN(c3cccc(C(F)(F)F)c3)CC2)n2nc(-c3ccccc3)nc2n1`, `COc1cc2[nH]c(C)c(CCN3CCN(c4ccccc4)CC3)c2cc1OC` is higher in “activation” value: -34.4% for the first, 8.7% for the second.

Compared with `CCOC(=O)Cc1ccc(NC(=O)Nc2c[nH]c(=O)[nH]c2=O)cc1`, `CCC(=O)N1CCc2cc(CNC(=O)Nc3ccccc3Cl)ccc21` is lower in “activation” value: 9.34% for the first, 0% for the second.

Compared with `Cc1nn(CC(=O)Nc2ccc3c(c2)nc(CN2CCCCC2)n3C)c(=O)c2ccccc12`, `Cn1c(CCN2CCN(c3ccccn3)CC2)nc2cc(NS(=O)(=O)c3ccc(F)cc3)ccc21` is higher in “activation” value: -21.1% for the first, -8.24% for the second.

First: COc1ccc(-c2nc3nc(C)cc(C)n3c2Nc2c(C)cccc2C)cc1
Second: COc1ccc(Nc2nc(NCc3ccco3)nc(N/N=C/c3ccccc3Cl)n2)cc1
The “activation” value of the first is lower: -20.3% for the first, 65.1% for the second.

Going from `CC(C)CNC(=S)NNC(=O)c1ccccc1OC(F)F` to `CC(NC(=S)Nc1ccc(OC(F)F)cc1)c1ccc(F)cc1` (stereo not given), the “activation” value falls from -0.636% to -27.5%.

First: O=C(CSc1ccccc1)Nc1nnc(/C=C/c2ccccc2)s1
Second: O=C(Cc1c[nH]c2ccccc12)N/N=C/c1cccc(F)c1
The “activation” value of the first is higher: 70.1% for the first, -8.13% for the second.

Going from `Cc1cc2c(cc1S(=O)(=O)CCC(=O)Nc1ccc(OC(F)(F)F)cc1)OCC(=O)N2` to `CCOc1ccc(NC(=O)CSc2nnc3c(n2)[nH]c2ccc(S(=O)(=O)N4CCOCC4)cc23)cc1`, the “activation” value rises from 6.63% to 8.86%.

Compared with `COc1cccc(Nc2nc(N)c([N+](=O)[O-])c(NCc3ccco3)n2)c1`, `COC(=O)/C=C/C(=O)NCc1ccco1` is higher in “activation” value: 0.078% for the first, 7.24% for the second.

Going from `Cc1csc(NCC(=O)c2c[nH]c3ccccc23)n1` to `CC1CCN(CC(=O)c2c[nH]c3ccccc23)CC1`, the “activation” value falls from 14% to 6.76%.

First: CC(C)Oc1ccc(CNC(=O)C2CCN(c3nc4ccccc4n(C)c3=O)CC2)cc1
Second: COc1ccccc1C1C(C(=O)N2CCCCC2)=C(C)Nc2nc3ccccc3n21 (stereo not given)
The “activation” value of the first is lower: -1.95% for the first, 1.14% for the second.

First: Cc1nn(Cc2ccc(Cl)cc2)c(Cl)c1/C=N/NC(=O)CNc1ccccc1F
Second: COc1ccc(-n2ccnc(NCCc3ccc(Cl)cc3)c2=O)cc1OC
The “activation” value of the first is higher: 23% for the first, -20.9% for the second.

First: COC(=O)C1=C(C(=O)OC)[C@@H]2N(Cc3ccccc3)c3ccccc3[C@@]23C[C@@H](C(=O)OC)N(S(=O)(=O)c2ccc(C(F)(F)F)cc2)C3=N1
Second: COc1ccc2c(c1)c(N1CCCC1=O)c(C(=O)Nc1ccccc1C(F)(F)F)n2C
The “activation” value of the first is higher: -3.67% for the first, -15.9% for the second.

Going from `Cc1ccc(S(=O)(=O)c2nc(NCCCn3ccnc3)sc2Cl)cc1` to `CCCCCC(=O)Nc1ccc(-c2cn3cccnc3n2)cc1`, the “activation” value rises from -18.5% to 26.8%.

First: CC(C)c1ccc(NC(=O)CN(C)S(=O)(=O)c2ccc3c(c2)c(=O)n(C)c(=O)n3C)cc1
Second: CCN(CC)S(=O)(=O)c1ccc(C(=O)N=c2sc3cccc(OC)c3n2C)cc1
The “activation” value of the first is higher: 6.46% for the first, 1.52% for the second.

Compared with `O=C(NCC12CC3CC(CC(C3)C1)C2)c1cc2nc(-c3ccccc3)cc(C(F)(F)F)n2n1`, `N#CC(=C1SC=CS1)c1nc(-c2ccccc2)cs1` is lower in “activation” value: 4.13% for the first, 0.115% for the second.

Going from `S=c1[nH]nc(Nc2ccccc2)s1` to `CC(C)(C)C(=O)Nc1cccc(-c2ccc[nH]2)n1`, the “activation” value falls from 29.3% to 14.2%.

Compared with `COc1ccc(-c2noc(CSc3nc(C)cc(=O)[nH]3)n2)cc1OC`, `COc1cc(-c2noc(-c3ccc(N4CCCC4)c([N+](=O)[O-])c3)n2)cc(OC)c1OC` is lower in “activation” value: 6.36% for the first, 1.9% for the second.

Compared with `C=COC(=O)N1CCN(/[N+]([O-])=N/Oc2ccc([N+](=O)[O-])cc2[N+](=O)[O-])CC1`, `O=C(CN1CCSCC1)N/N=C/c1ccc(F)cc1` is higher in “activation” value: -34.6% for the first, 5.61% for the second.

Compared with `Cc1cccc(N2O[C@H]3C=CC2CCCC3)n1`, `Cc1ccc2c(c1)N(CC(=O)NCC1CCCO1)C(=O)CO2` (stereo not given) is higher in “activation” value: 8.96% for the first, 10.8% for the second.

First: CCCN(CCC)C(=O)Cn1c(=O)n(-c2ccc(Cl)cc2)c(=O)c2c3c(sc21)CCCCC3
Second: CCCN(CCC)S(=O)(=O)c1ccc(C(=O)Nc2sc3c(c2C(=O)OC)CCN(CC)C3)cc1
The “activation” value of the first is higher: 0.395% for the first, -3.04% for the second.

Compared with `COCc1cc(C)n(CC(=O)NCC2CCCO2)c(=O)c1C#N` (stereo not given), `O=C(CC(c1cccs1)N1Cc2ccccc2C1=O)Nc1ccc(F)cc1F` (stereo not given) is lower in “activation” value: -1.54% for the first, -10.8% for the second.

For `OC(Cc1ccc2ccccc2n1)c1ccc(Cl)c(Cl)c1` (stereo not given), the “activation” value was 91.1%.

In the case of `Cc1ccc(NC(=O)c2ccco2)cc1`, the Potency is reported as 7.94 µM (active).
In the case of `Cc1ccnc(NC(=O)c2ccc(NC(=O)c3ccco3)cc2)c1`, the Potency is reported as 11.2 µM (active).
With `CCc1nnc(NC(=O)/C=C/c2ccc(C)o2)s1` the Potency was 11.2 µM (active).
With `O=C(Nc1ccc(Cl)cn1)c1cnn2cccnc12` the Potency was 6.31 µM (active).
For `CN(C)CCN(C(=O)C1=COCCO1)c1nc2ccc(Cl)cc2s1`, the Potency was 12.6 µM (active).
In the case of `Cn1c(CCN2CCCCCC2)nc2cc(NC(=O)Nc3ccccc3)ccc21`, the Potency is reported as 7.94 µM (active).
In the case of `CC(C)CNC(=S)Nc1ccc(F)cc1`, the Potency is reported as 10 µM (active).
In the case of `COc1ccc(/C=C/c2nnc(NC(=O)C(C)C)s2)cc1`, the Potency is reported as 3.98 µM (active).
With `COc1ccc(-n2cnc3cc(NCc4ccco4)ccc32)cc1` the Potency was 8.91 µM (active).
For `O=C(NC1CCCC1)C(=O)c1c[nH]c2ccccc12`, the Potency was 11.2 µM (active).
For `CCn1nc(C)c(/C=N/NC(=O)Cc2ccc(Cl)cc2)c1C`, the Potency was 7.94 µM (active).
For `Cc1ccc(-c2nc(C#N)c(NCCCn3ccnc3)o2)cc1`, the Potency was 4.47 µM (active).
In the case of `O=C(/C=C/c1ccc(Cl)cc1Cl)NCc1ccco1`, the Potency is reported as 11.2 µM (active).
In the case of `CC(C)(C)C(=O)c1cnc(Nc2ccccc2)s1`, the Potency is reported as 4.47 µM (active).
With `COc1ccc(-c2noc(-c3cccc(OC)c3OC)n2)cc1OC` the Potency was 3.98 µM (active).
For `Cc1ccn(-c2cccc(-n3ccc(C)n3)n2)n1`, the Potency was 12.6 µM (active).
With `Cc1ccc(-n2c(C)cc(/C=C(\C#N)C(=O)NCC3CCCO3)c2C)cc1` (stereo not given) the Potency was 2.51 µM (active).
In the case of `CC(C)(C)C(=O)Nc1ccc(-c2cn3cccnc3n2)cc1`, the Potency is reported as 2.82 µM (active).
For `N#CC(=C1CCCC1)c1nc(-c2ccc(Cl)cc2)cs1`, the Potency was 6.31 µM (active).
In the case of `O=C(Cc1ccc(F)cc1)N/N=C/c1ccc2c(c1)OCO2`, the Potency is reported as 3.98 µM (active).
